For 16 molecules, composite z-score and z-score results are on record in PubChem BioAssay.

Active and inactive are the calls of the source.

Assay [1] is described as follows: binders of probe aFSTL3 on microarray, primary screen, stem cell growth factor project, biochemical, small-molecule microarray, fluorescence 635/667 (AID 1064).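 Further: measures binding of the biotinylated anti-FSTL3 antibody to printed compounds.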 To be noted: higher = more signal.
A short description of assay [2]: binders from COS7 lysate, DM2A8 probe, primary screen, torsin A project, cell lysate, small-molecule microarray, fluorescence 635/667 (AID 1065). To be noted: higher = more signal, COS7 lysate expressing mutant human TOR1A.
The nature of assay [3]: binders of probe aFGF2 on microarray, primary screen, stem cell growth factor project, biochemical, small-molecule microarray, fluorescence 635/667 (AID 1067).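 Further: measures binding of biotinylated aFGF2 protein to printed compounds on slides; z-score merges feature fluorescence and signal-to-noise across triplicate slides.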 The settings on record: higher = more signal.
The nature of assay [4]: binders of probe aFGF10 on microarray, primary screen, stem cell growth factor project, biochemical, small-molecule microarray, fluorescence 635/667 (AID 1071).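 Further: score merges 667 nm spot intensity and signal to noise from triplicate slides.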 To be noted: higher = more signal.
Assay [5] addresses Neurogenic locus notch homolog protein 2 (Homo sapiens) (UniProt Q04721). Nature of the assay: Notch2 binders on small-molecule microarrays, primary screen, biochemical, small-molecule microarray, 635 nm fluorescence, stem cell growth factors (AID 1073). The settings on record: Notch2 binding, higher = more signal.
For assay [6], the target named is Pro-neuregulin-1, membrane-bound isoform (Homo sapiens) (UniProt Q02297). In words: NRG1 binders on small-molecule microarrays, primary screen, psychiatric disease protein project, biochemical, small-molecule microarray, fluorescence 635/667 (AID 1075).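 Further: score combines 667 nm spot fluorescence with signal to noise.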 The settings on record: NRG1 binding, 635 nm fluorescence, higher = more signal.
Assay [7] has as its system Neuregulin-1 EGF-like domain. In words: binders of neuregulin-1 EGF-like domain, primary screen, biochemical, small-molecule microarray, 635 nm fluorescence (AID 1081).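 Further: binding of the protein to compounds printed on small-molecule microarray slides.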 To be noted: small-molecule microarray binding, higher = more signal.
The nature of assay [8]: FRG1 promoter luciferase signal modulators, primary screen, FRG1 inhibition for FSHD, cell-based, C2C12 myotubes, firefly/Renilla luciferase, luminescence (AID 1084). To be noted: higher = more signal, called active from +8 up or from −8 down.
Assay [9] is described as follows: binders of probe aFST on microarray, primary screen, stem cell growth factor project, biochemical, small-molecule microarray, fluorescence 635/667 (AID 1086).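 Further: score merges 667 nm fluorescence with signal-to-noise of each printed compound spot.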 To be noted: higher = more signal.
Assay [10] in a line: binders of probe aHhip on microarray, primary screen, stem cell growth factor project, biochemical, small-molecule microarray, fluorescence 635/667 (AID 1087).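 Further: score merges spot fluorescence at 667nm with spot signal to noise ratio.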 To be noted: higher = more signal.

Neurogenic locus notch homolog protein 2 (Homo sapiens), sequence (Q04721 whole entry, looked up, canonical isoform): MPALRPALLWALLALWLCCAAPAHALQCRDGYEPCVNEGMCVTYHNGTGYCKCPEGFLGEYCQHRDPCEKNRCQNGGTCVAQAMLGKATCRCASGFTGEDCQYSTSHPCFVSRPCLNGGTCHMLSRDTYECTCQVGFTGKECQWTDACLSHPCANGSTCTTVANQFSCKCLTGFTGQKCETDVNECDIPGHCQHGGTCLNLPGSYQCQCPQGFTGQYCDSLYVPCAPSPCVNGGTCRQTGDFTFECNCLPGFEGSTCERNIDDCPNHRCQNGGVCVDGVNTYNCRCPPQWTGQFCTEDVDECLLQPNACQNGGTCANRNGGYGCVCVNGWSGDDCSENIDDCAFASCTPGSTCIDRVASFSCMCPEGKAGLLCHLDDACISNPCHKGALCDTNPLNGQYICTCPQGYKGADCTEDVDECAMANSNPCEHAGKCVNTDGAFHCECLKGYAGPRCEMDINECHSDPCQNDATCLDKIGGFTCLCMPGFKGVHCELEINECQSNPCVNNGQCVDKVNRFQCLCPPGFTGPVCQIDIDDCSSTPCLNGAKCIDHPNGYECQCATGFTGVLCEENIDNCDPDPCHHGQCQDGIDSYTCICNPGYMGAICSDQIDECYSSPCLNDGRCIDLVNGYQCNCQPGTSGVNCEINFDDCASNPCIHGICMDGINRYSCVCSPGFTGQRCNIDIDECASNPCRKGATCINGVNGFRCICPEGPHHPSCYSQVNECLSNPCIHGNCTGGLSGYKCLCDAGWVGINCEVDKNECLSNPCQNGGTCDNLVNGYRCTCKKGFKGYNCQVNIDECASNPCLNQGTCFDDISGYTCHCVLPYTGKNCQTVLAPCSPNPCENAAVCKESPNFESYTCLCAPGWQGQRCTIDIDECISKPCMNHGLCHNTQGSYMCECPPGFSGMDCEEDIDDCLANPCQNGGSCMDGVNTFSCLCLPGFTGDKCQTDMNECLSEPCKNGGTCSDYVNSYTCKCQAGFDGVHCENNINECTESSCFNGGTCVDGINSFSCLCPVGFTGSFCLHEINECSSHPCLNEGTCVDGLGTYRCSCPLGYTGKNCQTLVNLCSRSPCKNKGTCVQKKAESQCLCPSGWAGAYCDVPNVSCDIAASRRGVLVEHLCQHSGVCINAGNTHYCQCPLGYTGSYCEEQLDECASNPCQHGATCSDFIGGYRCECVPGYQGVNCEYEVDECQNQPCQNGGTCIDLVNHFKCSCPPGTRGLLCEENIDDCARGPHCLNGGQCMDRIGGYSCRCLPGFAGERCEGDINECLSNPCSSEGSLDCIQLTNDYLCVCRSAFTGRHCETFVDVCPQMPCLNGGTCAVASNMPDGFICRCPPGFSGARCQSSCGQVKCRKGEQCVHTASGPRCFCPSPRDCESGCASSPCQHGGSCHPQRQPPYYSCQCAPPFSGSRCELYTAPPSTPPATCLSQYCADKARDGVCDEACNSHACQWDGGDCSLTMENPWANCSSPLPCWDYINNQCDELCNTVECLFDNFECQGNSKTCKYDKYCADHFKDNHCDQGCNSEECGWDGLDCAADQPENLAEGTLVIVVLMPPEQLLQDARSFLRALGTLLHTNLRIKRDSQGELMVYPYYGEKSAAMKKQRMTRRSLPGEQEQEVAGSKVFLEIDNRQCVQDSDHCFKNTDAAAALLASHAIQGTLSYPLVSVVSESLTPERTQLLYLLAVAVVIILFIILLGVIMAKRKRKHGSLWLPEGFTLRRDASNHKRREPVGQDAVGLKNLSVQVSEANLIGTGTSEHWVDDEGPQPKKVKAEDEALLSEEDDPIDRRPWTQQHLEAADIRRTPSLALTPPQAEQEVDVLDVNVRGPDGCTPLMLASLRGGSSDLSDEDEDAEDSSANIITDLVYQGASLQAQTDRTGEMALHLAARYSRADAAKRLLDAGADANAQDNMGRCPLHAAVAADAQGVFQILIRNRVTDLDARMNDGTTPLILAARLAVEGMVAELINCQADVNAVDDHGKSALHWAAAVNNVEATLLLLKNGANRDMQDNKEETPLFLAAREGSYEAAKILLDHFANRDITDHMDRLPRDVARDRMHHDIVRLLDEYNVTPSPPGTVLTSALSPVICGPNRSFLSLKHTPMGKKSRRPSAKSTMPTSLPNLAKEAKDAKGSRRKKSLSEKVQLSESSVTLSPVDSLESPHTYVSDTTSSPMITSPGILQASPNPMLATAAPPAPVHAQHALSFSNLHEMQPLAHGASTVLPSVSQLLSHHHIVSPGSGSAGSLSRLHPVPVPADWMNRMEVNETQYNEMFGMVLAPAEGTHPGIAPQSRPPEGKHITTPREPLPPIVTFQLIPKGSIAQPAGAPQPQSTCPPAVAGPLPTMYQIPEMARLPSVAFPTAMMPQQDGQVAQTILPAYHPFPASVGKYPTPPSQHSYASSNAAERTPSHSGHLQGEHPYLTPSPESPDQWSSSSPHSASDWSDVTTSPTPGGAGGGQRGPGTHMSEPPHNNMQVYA
Pro-neuregulin-1, membrane-bound isoform (Homo sapiens), sequence (Q02297 whole entry, looked up, the tested form may be a part, canonical isoform): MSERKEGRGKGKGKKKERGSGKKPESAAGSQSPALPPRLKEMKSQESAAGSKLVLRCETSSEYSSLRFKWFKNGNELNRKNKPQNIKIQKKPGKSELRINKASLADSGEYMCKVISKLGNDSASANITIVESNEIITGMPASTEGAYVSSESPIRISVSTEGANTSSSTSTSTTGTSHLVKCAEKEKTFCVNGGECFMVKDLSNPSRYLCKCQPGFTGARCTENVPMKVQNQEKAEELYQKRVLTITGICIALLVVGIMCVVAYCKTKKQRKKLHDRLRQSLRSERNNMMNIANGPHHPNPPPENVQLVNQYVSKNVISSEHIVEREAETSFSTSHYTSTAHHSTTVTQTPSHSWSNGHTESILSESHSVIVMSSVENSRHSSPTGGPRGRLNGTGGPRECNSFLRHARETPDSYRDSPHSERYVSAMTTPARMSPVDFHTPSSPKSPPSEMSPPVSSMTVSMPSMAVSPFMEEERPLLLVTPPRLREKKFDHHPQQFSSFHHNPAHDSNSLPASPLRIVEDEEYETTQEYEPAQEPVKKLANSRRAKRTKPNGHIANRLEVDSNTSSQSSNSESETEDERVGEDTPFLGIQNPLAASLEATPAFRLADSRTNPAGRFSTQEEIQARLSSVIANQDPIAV

For the molecule `N#Cc1ccc(NN2C(C(O)c3ccc(I)cc3)C=CC3C(=O)N(c4ccccc4)C(=O)C32)cc1` (stereo not given), the composite z-score is 0.0909 in assay [1]; -0.0384 in [2]; 0.105 in assay [3]; 0.587 in [4]; 1.32 in assay [5]; 1.76 in [6]. Moreover, the composite z-score was 1.28 in assay [7], 0.857 in assay [9] and 0.0854 in assay [10]. The z-score in [8] was -2.73 (inactive).
Turning to `Cc1ccccc1C(O)C1C=CC2C(=O)N(c3ccccc3)C(=O)C2N1Nc1ccc(C#N)cc1` (stereo not given), the composite z-score amounted to 0.834 in assay [1]; 1.46 in assay [2]; 0.429 in assay [3]; 1.15 in assay [4]; 1.63 in assay [5]; 1.91 in assay [6]. The composite z-score is 1.25 in [7], 1.96 in assay [9] and -0.111 in [10]. For the same molecule, the z-score in assay [8] is -1.25 (inactive).
In the case of `CCCC=C(CCC)[C@@H](NS(=O)(=O)c1ccc(C(F)(F)F)cc1)c1ccc(-c2ccccc2)cc1`, the composite z-score in assay [1] was found to be 0.357; in assay [2] it was 0.0864; in assay [3], 0.0407; in assay [4] it was 0.309; in [5] it was 1.5; in assay [6], 0.801. The composite z-score in assay [7] was found to be 1.02; in assay [9], 1.38; in assay [10], 2.14. For the same molecule, the z-score in [8] is -0.001 (inactive).
For `C#CCNC(/C=C/c1ccccc1)CO` (stereo not given), the composite z-score is -0.383 in assay [1]; 0.329 in assay [2]; -0.0973 in [3]; 0.41 in assay [4]; 0.495 in assay [5]; -0.21 in assay [6]. The composite z-score in [7] was -0.0021; in assay [9], 0.155; in assay [10], -0.0237. The z-score in [8] was -0.156 (inactive).
Take `CO[C@H]1COC(=O)[C@@H](Cc2ccccc2)NC(=O)[C@@H](C)COC(=O)CC=C[C@@H]1C`: the composite z-score in [1] is -0.533; in assay [2], 0.806; in assay [3], -0.142; in assay [4] it was -0.0799; in [5], -0.172; in assay [6] it was -0.923. Further, the composite z-score in [7] is -0.294; in assay [9], -0.0629; in assay [10], -0.0994. Further, the z-score in assay [8] is 0.0824 (inactive).
As for `CCOC(=O)C[C@H]1[C@H](OC(=O)c2ccccc2-c2ccccc2)[C@@H](NC(=O)C2CCCCC2)c2cc(OCCCO)ccc2N1C(=O)c1ccccc1`, the composite z-score is -0.43 in assay [1]; 0.0236 in assay [2]; -0.041 in [3]; 0.687 in [4]; 0.797 in [5]; 0.0516 in assay [6]. The composite z-score in assay [7] is 0.652; in assay [9] it was 0.0322; in assay [10] it was -0.0047. Further, in [8], the z-score was 0.404 (inactive).
Turning to `C[N+](C)(C)CCCCNC(=O)[C@@H]1C[C@@H]2C(=O)N3CCC[C@H]3C(=O)N2[C@@H]1c1cccc(OCCO)c1`, the composite z-score in [1] is -0.215; in [2], 1.3; in assay [3], -0.148; in assay [4], 0.712; in assay [5] it was -0.145; in [6], 0.837. For the same molecule, the results for the composite z-score in assay [7], in [9] and in assay [10] were 1.03, 0.209 and 0.171, respectively. Also, in [8], the z-score was 1.19 (inactive).
Regarding `CCCC=C(CCC)[C@@H](NS(=O)(=O)c1cccc(C(F)(F)F)c1)c1ccc(C(=O)OC)cc1`, the composite z-score in assay [1] was 2.23; in assay [2], 0.131; in assay [3], 0.731; in assay [4], -0.0446; in assay [5], 0.318; in assay [6] it was -0.0702. The composite z-score was found to be 0.53 in assay [7], 2.13 in assay [9] and 0.171 in assay [10]. For the same molecule, in [8], the z-score is 2.49 (inactive).
As to `Cc1ccc(S[C@]2(C(=O)NC3CC3)CC(=O)N(Cc3cc(C(F)(F)F)cc(C(F)(F)F)c3)[C@@H]2c2ccc(CO)cc2)cc1`, the composite z-score in assay [1] is -0.293; in [2], 0.0772; in assay [3], -0.138; in assay [4] it was 0.138; in [5], 0.1; in [6], 0.522. In addition, the composite z-score in assay [7] was 1.24; in [9], 0.0733; in assay [10], -0.295. Also, the z-score in [8] is -0.799 (inactive).
As for `Cc1ccc(S(=O)(=O)c2cc3oc2CC[C@@H](CO)NC(=O)N(C)Cc2cn(nn2)C[C@H](Cc2ccccc2)NC3=O)cc1`, the composite z-score was 0.0181 in [1]; 0.345 in assay [2]; -0.0538 in [3]; 0.175 in [4]; -0.881 in assay [5]; 0.226 in assay [6]. Also, the figures for the composite z-score in assay [7], in [9] and in assay [10] were 0.807, -0.265 and -0.194, respectively. In addition, the z-score in [8] is -0.618 (inactive).
Regarding `CC(=O)NCCCC[C@@H]1NC(=O)[C@H]2C[C@@H](C(=O)NCCCCCCN(C)C)[C@@H](c3ccc(O)cc3)N2C1=O`, the composite z-score in assay [1] is -0.463; in [2] it was 1.68; in assay [3], -0.0876; in assay [4], 0.785; in assay [5], 0.269; in assay [6], 1.43. In addition, the composite z-score was 1.48 in [7], 0.31 in assay [9] and 0.0401 in [10]. Besides, in assay [8], the z-score was 4.59 (inactive).
On to `CCN1C(C)=C(C(=O)OC)[C@@H](c2ccccc2)N2C(=O)[C@](O)(C(=O)OC)[C@@H](c3ccccc3)C(C(C)=O)=C12`, for which the composite z-score in assay [1] was -0.0393; in [2] it was -0.0183; in assay [3], -0.0621; in assay [4], 0.391; in assay [5], 0.991; in [6], -0.485. Moreover, the results for the composite z-score in [7], in [9] and in [10] were 0.913, 0.283 and -0.262, respectively. Also, in assay [8], the z-score is -1.88 (inactive).
Consider `O=C1C2C=CC(C(O)c3ccccc3)N(n3cnnc3)C2C(=O)N1Cc1ccccc1` (stereo not given), for which the composite z-score in assay [1] was 0.43; in [2], -0.399; in [3] it was -0.0598; in [4] it was 0.118; in assay [5], 0.729; in [6], 1.33. In addition, the composite z-score is 0.544 in [7], 0.364 in [9] and -0.16 in assay [10]. Also, the z-score in assay [8] was -1.43 (inactive).
As for `C=C(COC)/C(=C/C[C@@H](OC(=O)c1ccncc1)c1ccc(OCCO)cc1)c1cc(C(=O)OC)ccc1OC`, the composite z-score is -0.202 in assay [1]; 0.984 in assay [2]; -0.0775 in assay [3]; 0.702 in assay [4]; 0.864 in assay [5]; 1.44 in assay [6]. The figures for the composite z-score in assay [7], in assay [9] and in assay [10] were 1.2, 0.238 and 0.219, respectively. The z-score in assay [8] was -2.14 (inactive).
Turning to `CC(C)[Si](OCCCNS(=O)(=O)c1ccc(Br)cc1)(C(C)C)C(C)C`, the composite z-score was -0.491 in [1]; 0.231 in assay [2]; -0.0529 in assay [3]; 0.962 in [4]; 1.43 in assay [5]; 0.344 in assay [6]. Further, the figures for the composite z-score in assay [7], in [9] and in assay [10] were 0.468, 0.623 and -0.0645, respectively. Further, in [8], the z-score was -3.13 (inactive).
For `COCCCNC(=O)[C@@]1(Sc2ccc(C)cc2)CC(=O)N(Cc2cc(C(F)(F)F)cc(C(F)(F)F)c2)[C@@H]1c1ccc(CO)cc1I`, the composite z-score in assay [1] is 1.12; in assay [2], -0.181; in assay [3], -0.147; in assay [4] it was -0.811; in assay [5], -1.43; in [6], 2.17. The figures for the composite z-score in [7], in assay [9] and in assay [10] were 1.35, -0.265 and 1.67, respectively. Moreover, the z-score in assay [8] was -0.925 (inactive).
